Laboratory results from PubChem BioAssay.
Active and inactive are the calls of the source.

Columns and labels:
[1] = A549 cell viability effects, profiling panel, calcein-AM fluorescence, 48 h, basal (AID 1162); conditions: higher = more signal
[2] = adipocyte viability effects, profiling panel, cell-based, 3T3-L1 adipocytes, calcein-AM fluorescence, 48 h, basal (AID 1163); conditions: 3T3-L1 adipocytes viability, higher = more signal
[3] = HepG2 cell viability effects, profiling panel, calcein-AM fluorescence, 48 h, basal (AID 1164); conditions: higher = more signal
[4] = MM1S cell viability effects, profiling panel, calcein-AM fluorescence, 48 h, basal (AID 1165); conditions: higher = more signal;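 also: viability of MM1S multiple myeloma cells under basal unstimulated conditions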
[5] = basal RPMI8226 viability, no added stimulus, profiling panel, cell-based, calcein-AM fluorescence, 48 h, PK04 Diversity Set (AID 1166); conditions: RPMI8226 myeloma viability, higher = more signal;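 also: cells grown under basal conditions without added stimulus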
[6] = basal HepG2 mitochondrial membrane potential changes, profiling panel, cell-based, JC-1 fluorescence, 24 h, 100 nL compound (AID 1167); conditions: higher = more signal
[7] = basal 3T3-L1 adipocyte mitochondrial potential changes, profiling panel, cell-based, JC-1 fluorescence, 3T3-L1 adipocytes, 24 h, 100 nL compound (AID 1168); conditions: JC-1 mitochondrial fluorescence, higher = more signal, called active from +8 up or from −8 down
[8] = basal RPMI8226 mitochondrial membrane potential changes, profiling panel, cell-based, JC-1 fluorescence, 24 h, 100 nL compound (AID 1169); conditions: RPMI8226 myeloma, JC-1 mitochondrial potential fluorescence, higher = more signal
[9] = basal MM1S mitochondrial membrane potential changes, profiling panel, cell-based, JC-1 fluorescence, 24 h, 100 nL compound (AID 1170); conditions: higher = more signal
[10] = A549 lung cancer cell viability effects, profiling panel, resazurin fluorescence, 24 h, PK04 Diversity Set (AID 1171); conditions: higher = more signal, called active from +8 up or from −8 down
Also: test concentration not given here.

Compound	z-score [1]	z-score [2]	z-score [3]	z-score [4]	z-score [5]	z-score [6]	z-score [7]	z-score [8]	z-score [9]	z-score [10]
CC(=O)NCCCC[C@@H]1NC(=O)[C@@H]2C[C@H](C(=O)NCCCC[N+](C)(C)C)[C@H](c3ccc(O)cc3)N2C1=O	-0.431	0.994	-1.29	-0.606	0.274	-1.42	-0.152 (inactive)	-0.547	-0.0697	-1.04 (inactive)
COCCOC(=O)N1C(=O)[C@@]2(c3cc(C#CCCO)ccc31)[C@H](C(=O)Nc1nc3ccccc3s1)[C@H]1C(=O)O[C@H](c3ccccc3)[C@H](c3ccccc3)N1[C@@H]2c1ccccc1OCCO	-0.216	0.121	-1.1	-0.965	-0.333	-3.13	-0.372 (inactive)	-0.183	-0.744	0.513 (inactive)
CC(C)(C)N1CC=CC23O[C@@H]4C=CCCOC(=O)C4[C@H]2C(=O)N(CCO)[C@@H]3C1=O (stereo not given in full)	-0.708	-0.358	-0.811	0.18	0.608	-0.405	-1.46 (inactive)	0.168	-0.132	-0.693 (inactive)
COCCCNC(=O)[C@@]1(Cc2ccccc2N=[N+]=[N-])COC(c2ccc(OCCCO)cc2)=N1	0.552	-0.707	0.815	-0.919	-0.0778	0.796	0.156 (inactive)	-0.408	-1.21	0.992 (inactive)
CN1C(=O)C2C=CC(C(O)c3ccc(F)cc3)N(Nc3ccccc3)C2C1=O (stereo not given)	-0.434	-1.02	-0.613	-1.82	0.196	-1.81	-0.8 (inactive)	0.663	0.431	-0.369 (inactive)
COc1ccccc1CN1C(=O)c2ccccc2[C@](Cc2ccccc2I)(C(=O)NCC(F)(F)F)[C@@H]1c1ccc(CO)cc1	-0.698	0.95	-0.568	-2.39	-4.25	0.349	-1.39 (inactive)	-0.68	-0.176	0.12 (inactive)
CC(C)[Si](C#C[Si](C(C)C)(C(C)C)C(C)C)(O[C@H](C)c1cn([C@H](CO)Cc2ccccc2)nn1)C(C)C	1.11	-0.355	0.341	-2.37	0.482	0.376	0.727 (inactive)	0.362	-0.156	0.637 (inactive)
[N-]=[N+]=Nc1ccccc1[C@H]1OC(c2ccc(OCCCO)cc2)=N[C@@]1(Cc1ccccc1)C(=O)N1CCCCC1	-0.127	-0.019	-0.683	-3.09	-3.83	-0.251	1.44 (inactive)	-1.15	-2.77	-2.29 (inactive)
COc1ccc(C(O)C2C=CC3C(=O)N(c4ccccc4)C(=O)C3N2Nc2ccc([N+](=O)[O-])cc2)cc1 (stereo not given)	-0.27	-1.06	0.168	-0.495	0.0223	-0.378	-1.52 (inactive)	0.0302	-0.909	0.0404 (inactive)
CCCCC(O)C1C=CC2C(=O)N(c3ccccc3)C(=O)C2N1Nc1ccc(C(C)C)cc1 (stereo not given)	-0.341	-1.52	1.6	-0.603	-0.216	-1.29	-1.04 (inactive)	-0.749	-0.557	-0.762 (inactive)
OCCCC1=CC(c2ccc(CN3CCCC3)cc2)N(Cc2sc3ccccc3c2Cl)CC1 (stereo not given)	0.48	-0.301	0.212	-3.45	-3.64	3.4	0.0544 (inactive)	-0.252	-0.356	0.341 (inactive)
O=C1NC(=O)C2C1C=CC(C(O)c1cccc3ccccc13)N2Nc1ccc(Cl)cc1Cl (stereo not given)	-2.6	-0.132	-2.76	-3.71	-4.17	-4.07	-1.1 (inactive)	-0.962	-0.213	-0.993 (inactive)
NC(=O)N1C(=O)C2C(C1=O)C1C=C(CCCO)C2C(c2cccs2)N1Cc1cccc(OC(F)(F)F)c1 (stereo not given)	0.604	0.151	-0.4	-2.98	-1.11	-0.339	-0.678 (inactive)	0.146	1.37	0.48 (inactive)
CCC(CC)C(O)C1C=CC2C(=O)N(c3ccccc3)C(=O)C2N1Nc1ccc(C(C)C)cc1 (stereo not given)	-0.0442	0.667	0.0413	-0.393	-0.842	-1.68	0.261 (inactive)	-0.0785	0.299	-1.32 (inactive)
CN(C)c1ccc(C(O)C2C=CC3C(=O)N(c4ccccc4)C(=O)C3N2Nc2ccc([N+](=O)[O-])cc2)cc1 (stereo not given)	-0.455	-1.25	0.583	-0.676	-0.215	-1.01	-2.19 (inactive)	-0.296	-0.907	-0.272 (inactive)
CC(CO)N1C(=O)[C@@H]2[C@H]3C(=O)OCC=C[C@H]3OC23C=CCN(Cc2ccccc2)C(=O)[C@@H]13 (stereo not given in full)	-0.0849	0.847	-1.35	1.17	0.0239	-0.378	0.508 (inactive)	-0.0286	0.491	0.881 (inactive)

Compound	z-score [1]	z-score [2]	z-score [3]	z-score [4]	z-score [5]	z-score [6]	z-score [7]	z-score [8]	z-score [9]	z-score [10]
CN(C)C(=O)[C@@]1(CCS(=O)(=O)c2ccccc2)N=C(c2ccc(OCCCO)cc2)O[C@H]1c1ccccc1	0.0979	0.171	0.568	-0.215	-2.01	-0.104	-0.268 (inactive)	0.331	0.0134	-0.124 (inactive)
O=C1NC(=O)C2C1C=CC(C(O)c1c(F)cccc1Cl)N2Nc1ccc(Cl)cc1Cl (stereo not given)	-2.11	0.0772	-2.82	-3.64	-1.39	-3.44	-0.775 (inactive)	-1.06	-1.46	-2.22 (inactive)
C[N+](C)(C)CCCCCCNC(=O)[C@H]1C[C@H]2C(=O)NCC(=O)N2[C@H]1c1ccc(O)cc1	-0.93	-0.313	-0.799	-1.17	-0.121	-1.71	-0.159 (inactive)	0.0729	-0.235	0.14 (inactive)
[N-]=[N+]=NCc1ccccc1[C@H]1OC(c2ccc(OCCCO)cc2)=N[C@@]1(CCS(=O)(=O)c1ccccc1)C(=O)NCC(O)CO (stereo not given in full)	-0.257	0.538	0.0325	-0.381	0.429	-1.57	0.466 (inactive)	-0.221	-1.78	-0.317 (inactive)
COc1ccc([Si](C)(C)[C@@H]2[C@@H](CC(=O)N3Cc4ccccc4C[C@H]3CO)O[C@]3(C(=O)N(Cc4cccc(N5C(=O)c6cccc7cccc5c67)c4)c4ccccc43)[C@H]2C)cc1	-0.419	1.11	-0.553	-0.428	-1.41	-0.715	1.14 (inactive)	-0.98	-1.36	-1.28 (inactive)
O=C1O[C@@H](c2ccccc2)[C@@H](c2ccccc2)N2[C@@H](c3ccc(O)cc3)[C@]3(C(=O)Nc4ccc(C#CC5=CCCCC5)cc43)[C@@H](C(=O)NC[C@H](O)c3ccccc3)[C@H]12	0.0793	0.294	-1.86	-3.33	-4.54	-2.26	1.33 (inactive)	-1.06	-1.1	-1.49 (inactive)
C=CCN1C(=O)[C@@]2(O[C@@H](CCn3cc([C@H](O)c4ccccc4)nn3)[C@H]([Si](C)(C)c3ccc(OC)cc3)[C@H]2C)c2cc(N3CCC3=O)ccc21	0.36	0.977	0.0404	-1.12	-2.81	2.18	0.385 (inactive)	-1.01	0.219	-1.35 (inactive)
CCCCN1CC=CC23O[C@@H]4/C=C\CCC(C)OC(=O)C4[C@H]2C(=O)N(C(CO)C(C)C)[C@@H]3C1=O (stereo not given in full)	0.0282	-0.21	0.519	1.61	-0.773	-0.403	-1.27 (inactive)	0.0795	-0.676	-0.0227 (inactive)
CCCCCCc1nc(C2CC2)cc2c1[Si](C(C)C)(C(C)C)OC2	-0.315	0.865	-0.131	-2.26	-1.92	-1.01	-0.0319 (inactive)	-0.651	-0.00829	-0.366 (inactive)
CCOc1cc(C(O)C2C=CC3C(=O)N(c4ccccc4)C(=O)C3N2Nc2ccc(C#N)cc2)ccc1O (stereo not given)	-0.403	-0.958	0.264	-1.49	-1.01	-2.67	-1.55 (inactive)	0.674	-0.443	-0.883 (inactive)
COc1ccc(-c2cc3c(c(CCc4ccccc4)n2)[Si](C(C)C)(C(C)C)OC3)cn1	0.342	-0.171	-0.999	-1.68	-2.05	-0.911	-0.315 (inactive)	-0.738	-0.24	2.35 (inactive)
Cc1ccc(S[C@]2(C(=O)NCCCN(C)C)CC(=O)N(C3CCCCC3)[C@@H]2c2ccc(CO)cc2)cc1	0.242	-0.148	-0.0685	-1.96	-0.0053	1.53	-0.112 (inactive)	-0.151	-0.528	1.06 (inactive)
COc1ccc(CN(C2=CC[C@@]3(C(N)=O)C(=O)C(Cl)=C(Cl)C(=O)[C@@]3(C#N)C2)S(=O)(=O)c2ccc(Br)cc2)cc1	0.236	0.167	0.0144	-3.34	-1.66	-2.16	-0.689 (inactive)	-0.885	-2.06	-1.12 (inactive)
COCC1=C2[C@@H](CCc3ccccc3)OB(O)C[C@@H]2[C@@H]2C(=O)C=CC(=O)[C@@H]2C1	0.144	-0.147	-0.165	-3.4	-3.63	-3.14	-2.12 (inactive)	-0.654	-2.55	-0.648 (inactive)
COc1cc(OC)c(C(O)C2C=CC3C(=O)N(C)C(=O)C3N2NC(=O)OC(C)(C)C)cc1Br (stereo not given)	0.521	-0.23	0.25	-0.591	0.442	-1.05	-0.0401 (inactive)	0.0442	1.18	-0.503 (inactive)
CC(=O)NCCCC[C@@H]1NC(=O)[C@H]2C[C@@H](C(=O)NCCCC[N+](C)(C)C)[C@@H](c3cccc(OCCO)c3)N2C1=O	-0.443	0.247	-0.641	-1.7	0.206	0.105	0.169 (inactive)	-0.336	1.03	-0.549 (inactive)
